Sampled rows, rich in hits. Any-hit rate of the full collection: about 11%.
G9a block: qHTS Assay for Inhibitors of Histone Lysine Methyltransferase G9a | Histone-lysine N-methyltransferase EHMT2 (Homo sapiens), Q96KQ7 | G9a H3K9 monomethylation, AlphaScreen, 2 h | Potency, µM (top dose mostly 102 µM), inactives show at the top dose activity, negative = inhibition, actives largely listed as inhibitors | hit rate 8.8% among 350,000; note: % is set by controls: 0 for no effect and ±100 for the full control effect; nearly all actives have a fitted effect of over 75% in size
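Using a bead-based AlphaScreen, monomethylated H3K9 product from 2 h room-temperature reactions (G9a 20 nM, peptide 500 nM, SAM 20 uM) was detected with 0.5 ug/mL rabbit anti-H3K9me1 antibody.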
BAZ2B inh: qHTS Assay for Inhibitors of BAZ2B | AID 504333, 2011 | hit rate 4.4% among 360,000 | AlphaScreen BAZ2B-H3K14Ac peptide displacement | Bromodomain adjacent to zinc finger domain protein 2B (Homo sapiens), Q9UIF8 | Potency, µM (highest dose often 114 µM), inactives show at the top dose activity change, negative = inhibition, hits mostly inhibitors; note: % is set by controls: 0 for no effect and ±100 for the full control effect; nearly all actives have a fitted effect of over 60% in size
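Compounds, titrated to a top concentration of 110 uM, were incubated 30 min at room temperature with preformed BAZ2B/acetyl-K14 H3 peptide complex (50 nM each). Proximity signal was measured by AlphaScreen after 20 min with beads.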
PLK1 PBD block: qHTS for Inhibitors of PLK1-PDB (polo-like kinase 1 - polo-box domain): Primary Screen; Serine/threonine-protein kinase PLK1 (Homo sapiens), P53350; Potency, µM, for inactives: max response, negative = inhibition, actives largely listed as inhibitors; Plk1 PBD binding of FITC phosphopeptide, fluorescence polarization; AID 720504, 2013; hit rate 2.8% among 360,000; note: series mostly up to about 57 µM; % is set by controls: 0 for no effect and ±100 for the full control effect; nearly all actives have a fitted effect of over 65% in size
JMJD2A Tudor inh: qHTS Assay for Inhibitors of JMJD2A-Tudor Domain; Lysine-specific demethylase 4A (Homo sapiens), O75164; AlphaScreen JMJD2A-Tudor / H3K4me3 peptide binding; Potency, µM (series often up to 114 µM), for inactives: top-dose activity change, negative = inhibition, usual class: inhibitors; hit rate 4.4% among 390,000; note: % is set by controls: 0 for no effect and ±100 for the full control effect; nearly all actives have a fitted effect of over 50% in size
VDR inh: Inhibitors of the vitamin D receptor (VDR): qHTS | Potency, µM, inactives show max response, negative = inhibition, hits mostly inhibitors | hit rate 0.93% among 400,000 | VDR-SRC2-3 peptide fluorescence polarization, 2 h; note: % is set by controls: 0 for no effect and ±100 for the full control effect
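Fluorescence polarization assay measuring small-molecule disruption of VDR binding to the coregulator peptide SRC2-3. Compounds were pin-transferred (23 nl) into the reagent mix and incubated 2 h at room temperature before reading.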
HP1b binding inh: HTS for Inhibitors of HP1-beta Chromodomain Interactions with Methylated Histone Tails. AlphaScreen HP1-beta / biotin-H3K9me3 peptide binding. Potency, µM (top dose mostly 114 µM), inactives show at the top dose activity change, negative = inhibition, hits mostly inhibitors. Chromobox protein homolog 1 (Homo sapiens), P83916. hit rate 0.56% among 390,000; note: nearly all actives have a fitted effect of over 70% in size
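AlphaScreen: HP1-beta (50 nM) preformed 30 min with biotin-H3(1-18)K9me3 peptide (50 nM) in PBS pH 7.4, 0.01% Tween-20. Compound added for 30 min at RT, then streptavidin donor/nickel chelate acceptor beads (10 ug/mL) for 30 min.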
Starred values were filed as active, the others as inactive; ? = inconclusive; . = no result given; ! = not confirmed by another sample; [ ] = another dose, or the depositor's remark. Calls come from the whole dose curve; as a rule, active = well fitted curve in the direction sought with a large enough effect; inconclusive = small, poorly fitted or top-dose-only effect, or another doubt; inactive = no such curve, though single readings can be large; an effect the other way counts as inactive or inconclusive. Potency is the fitted concentration of half-maximal effect.

SMILES	G9a block	BAZ2B inh	PLK1 PBD block	JMJD2A Tudor inh	VDR inh	HP1b binding inh
OCC(CBr)(CBr)CBr	2%[0.501 µM]	0%	-15%	-17%	8%	27%
C[C@]12CC[C@H]3[C@@H](CCC4C[C@H](O)CC[C@@]43C)[C@@H]1CC[C@@H]2O (some centres undefined)	10%[12.7 µM]	.	.	.	.	.
COc1cc(C=C(C#N)C#N)cc(O)c1O	2.5µM*	.	.	.	.	.
CN1CCN(S(=O)(=O)c2cccc(C(=O)N3CCN(c4ccccc4F)CC3)c2)CC1	2µM*	7%	-4%	-17%	-2%	18%
COC(=O)Cn1cc(/C=C2\C(=O)NC(=O)N(c3ccccc3)C2=O)c2ccccc21	-5%	-4%	?	-25%	13%	31%
CN1/C(=C\C=C2C(=O)NC(=S)NC2=O)C(C)(C)c2ccccc21	?	?	-29%	-26%	57%	-7%
C=C(C)[C@@]12OC3(c4ccccc4)O[C@@H]1[C@@H]1[C@@H]4O[C@]4(CO)[C@@H](O)[C@]4(O)C(=O)C(C)=C[C@H]4[C@@]1(O3)[C@H](C)[C@H]2OC(=O)/C=C/C=C/c1ccccc1	.	.	.	.	-1%	.
CCN(CC)C(=O)c1ccc(NC(=O)c2ccc(-c3nn(C)c(=O)c4ccccc34)cc2)cc1	3%[59 µM]	?	30µM*	?	-7%	-1%
CN1C(=O)C(C2(C#N)CCCCC2)C(=O)N(C)C1=O	50µM*	12%	-14%	-11%	0%	42%
N#CC(=Cc1ccc(O)c(O)c1)C(N)=S	5µM*	.	.	.	.	.
CCCCC(=O)C1C(=O)NC(=O)NC1=O	-11%[59 µM]	-30%	0%	56µM*	-1%	21%
CCCCC/C=C\C/C=C\CCCCCCCC(=O)NCCO	26%[59 µM]	.	.	.	?	.
CCOc1ccc(-n2c(-c3ccoc3)nc3ccccc3c2=O)cc1	?	-18%	-12%	-7%	-5%	-1%
N[C@@H](Cn1ccc(=O)c(O)c1)C(=O)O	10µM*	.	.	.	1%	.
Cc1ccccc1N1C(=O)NC(=O)/C(=C/c2ccc(N3CCOCC3)o2)C1=O	?	-19%	90%	1%	-4%	28%
CC[C@H](C)[C@H](NC(=O)CN)C(=O)N[C@@H](CC(C)C)C(=O)NCC(=O)N[C@@H](Cc1ccccc1)C(=O)N[C@H](C(=O)N[C@@H](Cc1ccccc1)C(=O)N[C@H](C(=O)N[C@@H](CC(C)C)C(=O)O)[C@@H](C)O)C(C)C	.	.	.	.	0%	.
CCc1nnc(NC(=O)CSc2ccc(-c3ccco3)nn2)s1	22µM*	50µM*	0%	9%	-14%	17%
NCCCNCCCCNCCCNC(=O)Cc1ccc(O)cc1	7%[12.7 µM]	.	.	.	2%	.
Cc1ccc2c(c1)C1CN(C)CCC1N2C(=O)Cc1cccs1 (centres undefined)	79µM*	-4%	-13%	-20%	-3%	10%
N#CC1=C(N)Oc2n[nH]c(-c3ccccc3)c2C1c1cccc(OC(=O)N2CCOCC2)c1 (centres undefined)	?	-34%	-16%	-26%	-3%	18%
CCOC(=O)c1ccc(N2C(=O)c3n[nH]c(-c4cccs4)c3C2c2ccc(OC)cc2OC)cc1 (centres undefined)	-2%[59 µM]	.	.	?	-10%	2%
COc1cccc2c1C13CC[N+]4(CC5CC5)CO[C@]1(CCC(=O)C3)C4C2	21%[59 µM]	.	.	.	10%	.
Cc1ccc(-c2nn(Cc3ccccc3)cc2C=O)cc1	23%[59 µM]	14%	-10%	27%	2%	36%
CC(C)COC(=O)OCN1C(=O)CN(CCN2CC(=O)N(COC(=O)OCC(C)C)C(=O)C2)CC1=O	13µM*!	1%	-8%	-7%	4%	48%
CCC(=NC(C)c1ccccc1)c1c(O)[nH]c(=O)[nH]c1=O (centres undefined)	.	6%	-23%	18%[57.1 µM]	-13%	55%
SMILES	G9a block	BAZ2B inh	PLK1 PBD block	JMJD2A Tudor inh	VDR inh	HP1b binding inh
CC(C)c1ccc(-n2c(O)c(/C=N/NC(=O)c3ccccc3O)c(=O)[nH]c2=S)cc1	.	50µM*	?	79µM*	-19%	20%
Cc1ccc(-n2nc(C)c3c2OC(N)=C(C#N)C3c2cccs2)cc1 (centres undefined)	35µM*	35µM*	0%	-1%	4%	37%
CC1(C)OC(c2ccccc2)=C/C(=C/C=C2C(=O)NC(=S)NC2=O)O1	10µM*	10µM*	8%	?	-24%	11µM*
CCC1(c2ccccc2)C(=O)N(C)C(=O)N(C)C1=O	8%[59 µM]	9%	-7%	-6%	-6%	32%
O=C(Cc1ccccc1)N1CCN(Cc2ccc(Cl)cc2)CC1	.	.	-11%	10µM*	1%	?
CCOc1ccc(NC(=O)CSc2oc(-c3ccccc3)nc2S(=O)(=O)c2ccc(Cl)cc2)cc1	-32%[59 µM]	-3%	.	-8%	7%	47%
COc1cccc(-c2cc(C(=O)Nc3cnn(Cc4ccc(Cl)cc4Cl)c3)no2)c1	11%[59 µM]	0%	.	-5%	-10%	54%
c1csc(C2(N3CCCCC3)CCCCC2)c1	0%[12.7 µM]	.	.	.	-1%	.
CC(C)(O)[C@@H]1[C@H]2OC(=O)[C@@H]1[C@]1(O)C[C@H]3O[C@]34C(=O)O[C@H]2[C@@]14C (tested in a mixture with another compound)	.	.	.	.	-1%	.
Cc1nc(C(=O)O)nn1-c1ccc([N+](=O)[O-])cc1	50µM*	?	4%	5%	8%	19%
O=C1c2ccccc2-c2cccc3cccc1c23	-35%[2.33 µM]	.	-30%	56µM*	0%	2%
CCOc1ccccc1CNCCc1ccc2c(c1)OCO2	13%	3%	-23%	-11%	-1%	21%
CCCCC/C=C\C/C=C\C/C=C\C/C=C\CCCC(=O)N[C@H](C)CO	1%[59 µM]	.	.	.	35µM*!	.
O=C(O)Cn1cc(/C=C2\C(=O)NC(=O)N(Cc3ccco3)C2=O)c2ccccc21	16µM*	71µM*	9.5µM*	79µM*	?	-31%
CCN(CC)CCOc1ccccc1C(=O)CCc1ccccc1	?	.	.	.	0%	.
Clc1ccc2c(c1)C(c1ccccc1)=NCc1nncn1-2	-29%[12.7 µM]	.	.	.	0%	.
C[N+](C)(C)CC#CCN1CCCC1=O	0.63µM*	.	-17%	?	5%	0%
CCOC(=S)SSC(=S)OCC	?	.	.	.	50µM*	.
N#CC1=C(N)Oc2c(c(=O)oc3ccccc23)C1c1ccc([N+](=O)[O-])o1 (centres undefined)	.	?	21µM*	-35%	?	-10%

High-throughput results from PubChem.
